Records with an inconclusive call do not appear. A call without a number means that no potency is given here. Calls of active or inactive are those of the source. The call rests on the fitted dose curve; in most records, active means well fitted cell-killing curve with a large enough effect in the repeat runs; inconclusive means weak or mixed curves, or effect the other way; inactive means no such curve, though single readings can be large or run the other way.
Experiment: qHTS assay to identify small molecule agonists of the estrogen receptor alpha (ER-alpha) signaling pathway in the presence of an antagonist - cell viability counter screen (AID 1259386);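 further: cells exposed to compounds for 22 h at 37 °C before the viability read; nearly all actives have a fitted effect of over 30% in size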
Details: VM7Luc4E2 viability, CellTiter-Fluor fluorescence, 22 h; series mostly up to 92.4 µM
Text: National Center for Advancing Translational Sciences [NCATS]
NIH Chemical Genomics Center [NCGC]
U.S. Environmental Protection Agency [EPA]
National Institutes of Environmental Health Sciences [NIEHS]
National Toxicology Program [NTP]
U.S. Food and Drug Administration [FDA]
Estrogen receptor (ER), a member of nuclear hormone receptor plays an important role in development, metabolic homeostasis and reproduction. Two subtypes of ER, ER-alpha and ER-beta, have similar expression patterns with some uniqueness in both types. Endocrine disrupting chemicals (EDCs) and their interactions with steroid hormone receptors like ER causes disruption of normal endocrine function. Therefore, it is important to understand the effect of environmental chemicals in ER signaling pathway. For identifying ER agonists, VM7Luc4E2 cell line has been used in the current assay.
VM7Luc4E2 cell line (provided by Denison MS, University of California) endogenously expresses full-length ER-alpha and is stably transfected with a plasmid containing four estrogen responsive elements (ERE) upstream of a luciferase reporter gene. This current screening for measuring luciferase reporter gene activity using VM7Luc4E2 cells against Tox21 10K library collection is a confirmation study on agonist mode screening in presence of ER-antagonist (ICI-182,780) at 10.0nM final concentration. The cytotoxicity of the compounds was tested in parallel by measuring the cell viability using CellTiter-Fluor assay system (Promega, Madison, WI) in the same wells.
Tox21 Assay Protocol Summary:
VM7Luc4E2 cells were cultured in phenol red free assay medium containing 10% charcoal stripped FBS for 5 days prior to the assay. The cells were dispensed at 4,000 cells in 4uL of assay medium per well into white wall/solid-bottom 1536-well plates (Corning Life Sciences, Corning, NY) using a Multidrop Combi (Thermo Fisher Scientific Inc., Waltham, MA) dispenser. After the assay plates were incubated at 37C and 5% CO2 for 24hr, 1uL of 10.0nM (final concentration) ICI-182,780 or assay buffer was added using two separate tips of Flying Reagent Dispenser (FRD, Aurora Discovery, San Diego, CA). Then 23nL of compounds dissolved in DMSO at 15 concentrations and positive controls or DMSO only was transferred to the assay plates by a Pintool station (Wako, San Diego, CA). The assay plates were incubated at 37C and 5% CO2 for 22hr. After 21hr incubation at 37C, 1uL/well CellTiter-Fluor reagent (Promega Corporation, Madison, WI) was added to each well using FRD and after 1hr incubation at 37C and 5% CO2, the fluorescence signal was measured on ViewLux plate reader (PerkinElmer, Shelton, CT).
Potency means the concentration at half of the fitted maximal effect.

| SMILES | Potency | activity change, negative = cytotoxicity |
| --- | --- | --- |
| Cc1cccc(C(=O)O)c1O | inactive |  |
| CCCCC/C=C\C/C=C\CCCCCCCC(=O)O | inactive |  |
| Cc1nc2n(c(=O)c1CCN1CCC(c3noc4cc(F)ccc34)CC1)CCCC2 | inactive |  |
| CC(C)Cn1cnc2c(N)nc3ccccc3c21 |  | -6.27% [at 19 µM] (inactive) |
| Clc1ccnc(Cl)n1 | inactive |  |
| CCOC(=O)Cn1cccc1-c1nc(-c2ccc(OC)cc2)c(-c2ccc(OC)cc2)s1 | inactive |  |
| C=Cc1ccccc1C=C | inactive |  |
| COc1ccc2c(c1)c(CC(=O)OC/C=C(\C)CC/C=C(\C)CCC=C(C)C)c(C)n2C(=O)c1ccc(Cl)cc1 | inactive |  |
| Cc1c(N)cccc1C(F)(F)F | inactive |  |
| CC(C)OC(=O)C(O)(CC(=O)O)CC(=O)O | inactive |  |
| Oc1ccccc1O | inactive |  |
| O=C(O)O |  | 1.41% [at 8.39 µM] (inactive) |
| [Cl][Pt-2]([Cl])([Cl])[Cl] | inactive |  |
| CC(C(=O)O)c1ccc2c(c1)[nH]c1ccc(Cl)cc12 (stereo not given) | inactive |  |
| O=[N+]([O-])c1cccc(C(F)(F)F)c1 | inactive |  |
| C[C@H]1NCc2cc(-c3ccc4c(=O)c(C(=O)O)cn(C5CC5)c4c3OC(F)F)ccc21 |  | 1.35% [at 19 µM] (inactive) |
| C#Cc1ccc(-c2ccccc2F)cc1 | inactive |  |
| CCN(CCN)c1cccc(C)c1 | inactive |  |
| CCCCCc1ccc(Cl)cc1 | inactive |  |
| CC(C)(C)c1ccc(C(O)CCCN2CCC(C(O)(c3ccccc3)c3ccccc3)CC2)cc1 (stereo not given) | inactive |  |

| SMILES | Potency | activity change, negative = cytotoxicity |
| --- | --- | --- |
| CC(=O)OCC=C(C)C | inactive |  |
| O=C(Oc1ccccc1)Oc1ccccc1 | inactive |  |
| O=c1oc2cc(O)ccc2c2oc3cc(O)ccc3c12 | inactive |  |
| Cc1cc(C(C)(C)C)c(O)c(C)c1Cn1c(=O)n(Cc2c(C)cc(C(C)(C)C)c(O)c2C)c(=O)n(Cc2c(C)cc(C(C)(C)C)c(O)c2C)c1=O | inactive |  |
| COc1cc2nc(N3CCN(C(=O)c4ccco4)CC3)nc(N)c2cc1OC |  | -1.18% [at 19 µM] (inactive) |
| CN(C)C(=O)COC(=O)Cc1ccc(OC(=O)c2ccc(N=C(N)N)cc2)cc1 | inactive |  |
| OC[C@@H](O)[C@@H](O)CO | inactive |  |
| O=S(=O)(O)c1ccc(N=Nc2c(O)ccc3ccccc23)cc1 | 27.3 µM (active) |  |
| C=CC(C)(CCC=C(C)C)OC=O (stereo not given) | inactive |  |
| CCCc1ccc(OCC(=O)N2CCN(C(=O)COc3ccc(CCC)cc3OC)CC2)c(OC)c1 | inactive |  |
| O=C(O)c1cc(O)c2ccccc2c1O | 27.3 µM (active) |  |
| CCCCCC(C)OC(=O)COc1ccc(Cl)c2cccnc12 (stereo not given) | inactive |  |
| O=C(Nc1ccc2c(O)c(N=Nc3ccc(N=Nc4ccc(S(=O)(=O)O)cc4)cc3)c(S(=O)(=O)O)cc2c1)c1ccccc1 | 13.7 µM (active) |  |
| C=C(C)C(=O)OCCCCCCCCCC | inactive |  |
| CCn1c2ccccc2c2cc([N+](=O)[O-])ccc21 | inactive |  |
| CC(=O)CC(=O)Nc1ccc(S(=O)(=O)O)cc1 | inactive |  |
| O=C(O)c1ccc2cc(C(=O)O)ccc2c1 | inactive |  |
| Cc1c(C)c([N+](=O)[O-])c(C(C)(C)C)c([N+](=O)[O-])c1C | inactive |  |
| Nc1nc(-c2ccccc2)cs1 | inactive |  |
| O=c1[nH]c2ccccc2n1CCCN1CCN(C(c2ccccc2)c2ccccc2)CC1 | inactive |  |
